# Reference: PubChem BioAssay (NCI)
# Compounds without any hit were thinned out: in the full panel of roughly 83,000, 20% have a hit.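 Percent growth is the endpoint: 0 to 100 indicates growth inhibition (40 means 60% inhibition), 0 means no net growth, and negative values indicate cell death.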 Activity calls are given as the source filed them.
# Tested on: U251 CNS
# Experiment: NCI-60 one-dose screen, 48 h (100 = growth as untreated, 0 = no growth, -100 = all killed)
# Settings: 10 µM unless noted
# Method: Growth inhibition of the U251 human tumor cell line is measured as a screen for anti-cancer activity. Cells are grown in 96 well plates and exposed to the test compound for 48 hours. Compounds are tested at a single concentration, which is 10^-5 M for most compounds. The reported endpoint is percent growth (GI% or GIPRCNT), where numbers from 0 - 100% represent growth inhibition, and numbers from -100% - 0 represent cell death. For example, a value of 40 represents 60% growth inhibition. A value of 0 means no net growth occurred over the course of the experiment. A value of -40 indicates 40% of cells at the beginning of the experiment died by the end of the experiment. A value of -100 means all cells are dead at the end of the experiment.
# NCI-60 Human Tumor Cell Lines Screen was performed using the standard one-dose NCI protocol, which is described in more detail at https://dtp.cancer.gov/discovery_development/nci-60/default.htm.
# Compounds with GIPRCNT values below 10 were considered active. Activity score was based on GIPRCNT using the following formula: […]
# Score is 0 for GIPRCNT values of 100 or above, 50 for GIPRCNT values of 0, and 100 for GIPRCNT values of -100.
row,SMILES,growth
1,CC(O)C(NC(=O)C1CCCN1C(=O)CNC(=O)C1CC(=O)NCC(=O)NC(Cc2c[nH]c3ccccc23)C(=O)NC(Cc2ccc(O)cc2)C(=O)NCC(=O)NC(CO)C(=O)NC(CCC(N)=O)C(=O)NC(Cc2c[nH]c3ccccc23)C(=O)N1)C(=O)NCC(=O)NC(CCC(N)=O)C(=O)NC(CCCNC(=N)N)C(=O)NC(CC(=O)O)C(=O)O (stereo not given),106% (inactive)
2,Cn1c(SCC(=O)Nc2ccc(-c3nc4ccc([N+](=O)[O-])cc4[nH]3)cc2)nc2ccccc2c1=O,92% (inactive)
3,NS(=O)(=O)c1cccc(Nc2nc(SCC(=O)c3ccc([N+](=O)[O-])cc3)nc3ccccc23)c1,52.2% (inactive)
4,CCN(CC)c1ccc(C=O)c(OCc2cn(CC(=O)Nc3ccc(Cl)cc3)nn2)c1,53.7% (inactive)
5,O=C(CSc1nc2sc3c(c2c(=O)n1-c1ccc(Cl)cc1)CCCC3)NNC(=O)Nc1cccc(C(F)(F)F)c1,16.7% (inactive)
6,COc1cccc(-c2nn(-c3ccccc3)cc2-c2ccnc(N3CCN(C(=O)c4ccccc4)CC3)c2)c1,78.4% (inactive)
7,Nc1cc(-c2c[nH]c3ccc(F)cc23)nc2cc(-c3c[nH]c4ccc(F)cc34)nn12,3.43% (active)
8,Clc1ccc2c(NCCCn3ccnc3)c3oc4ccc(Cl)cc4c3nc2c1,60.5% (inactive)
9,NS(=O)(=O)c1ccc(Nc2nc(Nc3ccccc3)nc(-n3nc(-c4ccccc4)cc3-c3ccccc3)n2)cc1,33.3% (inactive)
10,CCOC(=O)c1c(Nc2ccccc2)nn2c(N)c(C#N)c(-c3ccc(F)cc3)nc12,88.7% (inactive)
11,COC(=O)C1CCCN(S(=O)(=O)/N=C2\NC(=O)NC2=C(Cl)Cl)C1 (stereo not given),95.3% (inactive)
12,COc1ccc(C(=O)/C=C/c2ccc(OCc3ccc(Cl)cc3)c(OC)c2)cc1OC,58.1% (inactive)
13,CCOC(=O)c1sc(N)c(C(=O)OCC)c1C,44.2% (inactive)
14,COc1ccc(N/N=C/c2c(-c3ccc(S(C)(=O)=O)cc3)nc3ccccn23)cc1,69.4% (inactive)
15,Fc1ccc(-c2cc3nc(C(Cl)Cl)nc(-c4ccccc4)n3n2)cc1,-58.2% (active)
16,COc1cccc(-c2nn(-c3ccccc3)cc2-c2ccnc(N3CCN(C(=O)Nc4ccc(F)cc4)CC3)c2)c1,67.4% (inactive)
17,CCOC(=O)c1c(NC(=O)c2cccc(C(F)(F)F)c2)sc2cc(O)ccc12,98.9% (inactive)
18,O=C(Nc1nc2ccc(O)cc2s1)c1cccc(C(F)(F)F)c1,62.7% (inactive)
19,C/C(=C(/c1ccc(Cl)cc1)c1ccc(OCCN)cc1)c1ccc(C)cc1,101% (inactive)
20,O=C(c1ccc(O)cc1)C1[C@H](c2ccc(Cl)cc2)[C@@H](c2ccccc2)NC12C(=O)Nc1ccc(Cl)cc12 (stereo not given in full),29.6% (inactive)

row,SMILES,growth
1,C=C1CC[C@H]2[C@@](C)(CCC3OC(c4ccc(OCc5cn(C6CC(OC(C)=O)C(OC(C)=O)C(COC(C)=O)O6)nn5)cc4)OC[C@]32C)[C@@H]1/C=C/C1=CCOC1=O (stereo not given in full),92.9% (inactive)
2,O=C(CSc1nnc(-c2ccc3nc(-c4ccc(Cl)cc4)[nH]c3c2)o1)Nc1ccc(C(=O)/C=C/c2ccc(Cl)cc2)cc1,82.2% (inactive)
3,Nc1nc(N)c2c(n1)NC(c1ccc(F)cc1)CC(c1ccc(Nc3nc(NCCO)nc(Nc4ccc(Cl)cc4)n3)cc1)=N2 (stereo not given),-76.6% (active)
4,c1ccc(CNc2ncnc3ccc(-c4cnc5[nH]ncc5c4)cc23)cc1,81.6% (inactive)
5,O=C(CCN1C(=O)/C(=C/c2ccccc2F)SC1=S)N1CCOCC1,94.4% (inactive)
6,CC(=O)Oc1ccccc1C(=O)Nc1cc(C(C)C)ccc1C,10.1% (inactive)
7,CCOC(=O)c1csc(NC(=O)CSc2nc3sc4c(c3c(=O)n2-c2ccc(Cl)cc2)CCCC4)n1,98.4% (inactive)
8,CCN1C(=S)N(CC)C2C1N=C(SC)N2/N=C/C=C/c1ccccc1[N+](=O)[O-] (stereo not given),96.5% (inactive)
9,N/C(=N\c1nc2c(Cl)cc(Cl)cc2s1)C(Cl)(Cl)Cl,21% (inactive)
10,COc1ccccc1C(=O)CSc1nc(Nc2ccc(S(N)(=O)=O)cc2)c2ccccc2n1,93% (inactive)
11,N#Cc1c(-c2ccc(Cl)cc2)nc(SCc2ccc(F)cc2)nc1N1CCNCC1,-71.5% (active)
12,N#Cc1ccc(C(=O)CSc2nc(Nc3ccc(S(N)(=O)=O)cc3)c3ccccc3n2)cc1,114% (inactive)
13,COc1ccc(/C=N/Nc2ccnc3cc(Cl)ccc23)cc1Cl,-90.7% (active)
14,Cc1[nH]nc2ncc(C#Cc3cncc(C(=O)Nc4ccc(CN5CCN(C)CC5)c(C(F)(F)F)c4)c3)cc12,40.5% (inactive)
15,Nc1c(C(=O)c2ccc(Br)cc2)oc2nc(-c3cnccn3)cc(-c3cccs3)c12,92.1% (inactive)
16,O=C1c2c(c3c4cccnc4[nH]c3c3ccc4ccccc4c23)C(=O)N1CCO,51.4% (inactive)
17,OC1CCN(CCCOc2c3ccc(Cl)cc3nc3c2oc2ccccc23)CC1,-43.3% (active)
18,c1ccc2c(NCCCn3ccnc3)c3oc4ccccc4c3nc2c1,17.9% (inactive)
19,CC(C)(C)Nc1nc2c(OCCc3ccccc3)cccn2c1-c1ccc(Cl)cc1,11.9% (inactive)
20,COc1cccc(OC)c1-c1nnn(C)c1C(=S)N1CCN(c2ccc([N+](=O)[O-])cc2Cl)CC1,97.9% (inactive)
